IMPase inh = membrane-permeable compound that blocks inositol monophosphatase. CHO-M1 cells, IP1 accumulation, HTRF TR-FRET ratio. inhibition (IP1 accumulation), % at 46.1 µM. 120,000 tested, under 10 active; active means well fitted curve in the direction sought with a large enough effect in the signal ratio, not every such curve was filed as active; inconclusive means small, poorly fitted or top-dose-only effect, or a change in a side signal; inactive means no such curve, though single readings can be large or run the other way; the % refers to the signal ratio;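 further: cells stimulated with carbachol in lithium chloride buffer; higher means more IMPase inhibition seen as more IP1 and lower FRET ratio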
Target sequence (P97697 whole entry, looked up): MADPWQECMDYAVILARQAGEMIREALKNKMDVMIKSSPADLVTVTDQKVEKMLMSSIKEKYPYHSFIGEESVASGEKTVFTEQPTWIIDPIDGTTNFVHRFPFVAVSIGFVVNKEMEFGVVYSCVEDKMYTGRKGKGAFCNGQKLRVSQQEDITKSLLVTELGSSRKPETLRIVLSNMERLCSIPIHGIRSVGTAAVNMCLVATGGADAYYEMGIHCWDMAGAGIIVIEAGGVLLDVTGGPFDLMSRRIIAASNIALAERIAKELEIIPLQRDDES
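The IP-One HTRF competitive assay in carbachol-stimulated CHO-M1 cells quantifies cellular IP1. Compounds spanned up to 46 uM final, and activity is expressed as AC50 from concentration-response fits of the ratio and donor data.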
NPSR antag = neuropeptide S receptor (human) antagonism, cAMP; CHO-NPSR cells, cAMP TR-FRET, antagonist mode; AID 1461; Potency, µM (doses to about 38.3 µM), hits mostly inhibitors; actives 1% (n = 220,000); further: nearly all actives have a fitted effect of over 50% in size
Target sequence (Q6W5P4 whole entry, looked up): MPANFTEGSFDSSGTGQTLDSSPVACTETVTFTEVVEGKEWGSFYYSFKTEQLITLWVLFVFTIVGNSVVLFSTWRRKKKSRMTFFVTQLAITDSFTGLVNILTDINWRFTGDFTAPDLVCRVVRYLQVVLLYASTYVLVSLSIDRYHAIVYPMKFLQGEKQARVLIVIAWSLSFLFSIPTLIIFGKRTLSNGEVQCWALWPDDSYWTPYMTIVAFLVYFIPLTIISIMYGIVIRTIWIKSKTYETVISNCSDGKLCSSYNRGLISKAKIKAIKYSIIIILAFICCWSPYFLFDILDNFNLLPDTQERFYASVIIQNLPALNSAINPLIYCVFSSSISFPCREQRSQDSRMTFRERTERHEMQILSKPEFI
IMPase Li inh = membrane-permeable IMPase blocker, potentiated with lithium; CHO-M1 cells, IP1 TR-FRET (IP-One), carbachol + lithium; AID 1457; actives 0.35% (n = 210,000); Potency, µM (titrated, usually from 59.4 µM), most hits filed as inhibitors;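 further: IP1 builds up when IMPase is blocked and the TR-FRET signal falls; nearly all actives have a fitted effect of over 50% in size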
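Steps: plate 2000 CHO-M1 cells per well and culture 16–30 h; add compound and lithium; incubate 30 min, 37C; add d2-IP1 tracer and Eu cryptate anti-IP1 antibody in lysis buffer; read after 10 min at room temperature.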
HTT cytoprotect = protects HTT-Q103 PC12 cells, measured by ATP; PC12 HTT-Q103 induced, cytoprotection, ATP luminescence, 40 h; Potency, µM (series often up to 56.4 µM), usual class: activators; AID 1471; actives 0.14% (n = 230,000); further: nearly all actives have a fitted effect of over 45% in size
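ATP quantification (ATPlite) reports survival of PC12 cells in which tebufenozide, 100 nM final, switches on Htt exon 1 with 103 glutamines linked to GFP; compounds are titrated.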
PNC inhibitor = inhibitors of perinucleolar compartment assembly; activity change (PNC), negative = inhibition, % at 10 µM; AID 2417; PC3M PTB-GFP, PNC prevalence imaging, 16 h; stronger effect = lower value; actives 3.1% (n = 140,000);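 active means readout at or below -70, meaning at least 70% loss of cells showing the perinucleolar compartment, a nuclear body marking cancer cells; inconclusive means readout between -30 and a set limit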
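PC3M cells stably expressing PTB-GFP, 750–1000 cells/well, treated 16 h at 37 °C with compound (23 nl of library stock), in duplicate. After paraformaldehyde fixation and Hoechst stain, imaged at 20x; PNC prevalence scored by image analysis.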
HttQ103 aggreg = mutant huntingtin aggregation inhibition; PC12 HttQ103-GFP aggregates, Acumen cytometry, 40 h; Potency, µM (titrated, usually from 46.1 µM), actives largely listed as inhibitors; actives 1.1% (n = 220,000); further: nearly all actives have a fitted effect of over 60% in size
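Huntingtin Q103 exon 1–GFP aggregates in induced PC12 cells (100 nM tebufenozide) were quantified by cytometry from lysates, with compounds dosed in titration.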
Numbers stand for hits; . = inactive; ? = inconclusive; / = no result shown; [ ] = dose if it differs, or a comment. Shown are actives, neighbours in structure and some others; about 3.4% of the full set was active somewhere. Unless noted, the call rests on the fitted dose curve; in most records, active means well fitted curve in the direction sought with a large enough effect; inconclusive means small, poorly fitted or top-dose-only effect, or another doubt; inactive means no such curve, though single readings can be large; an effect the other way counts as inactive or inconclusive.

SMILES	IMPase inh	NPSR antag	IMPase Li inh	HTT cytoprotect	PNC inhibitor	HttQ103 aggreg
Cc1cc(C)c(S(=O)(=O)/N=C2/C=C(Sc3ncn[nH]3)C(=O)c3ccccc32)cc1C	/	?	.	.[10 µM]	?	3.5µM
O=[N+]([O-])c1ccc2cn(-c3ccccc3)nc2c1	/	.	.	/	.	.
COc1ccc(C2CC(c3c(O)cc(C)oc3=O)=NCCS2)c(OC)c1 (stereo not drawn)	.	?	.	.	-114	?
Cc1cc(C)c(S(=O)(=O)n2ccc3ccccc32)c(C)c1	.	?	.	.	.	10µM
O=C(O)CCn1nnc(-c2cccs2)n1	.	.	.	.[10 µM]	-105	.
Cc1ccc(C(=O)COC(=O)c2ccc3c(c2)C(=O)N(c2cccc4ncccc24)C3=O)cc1	/	.	.	.[10 µM]	.	20µM
Cc1ccc(N2CC(C(=O)N/N=C/c3cccc([N+](=O)[O-])c3)CC2=O)cc1 (stereo not drawn)	?	.	.	.[10 µM]	-83	.
CC1CCN(CC(=O)NCc2ccccc2)CC1	.	.	.	.[0.074 µM]	.	2.5µM
CCOc1cc(/C=N/NC(=O)CCc2n[nH]c(=O)[nH]c2=O)ccc1O	/	.	.	/	/	.
COc1ccc(N2C(=O)CC(N3CCN(C4CCc5ccccc5C4)CC3)C2=O)cc1 (stereo not drawn)	.	.	.	.[1.9 µM]	-121	.
Cn1c2ccccc2c2c(C(=O)N3CCN(c4ccccc4)CC3)cn(C3CCCC3)c(=O)c21	.	?	.	.	-113	.[1.84 µM]
Cc1cc(SCC(=O)Nc2ncc(Cl)cc2Cl)nc2ccccc12	.	.	.	.[10 µM]	.	.
c1ccc(-c2ccc(N3CCCC4(CCNCC4)C3)cc2)cc1	/	/	.	.	/	/
Cn1cccc1C(=O)N1CCC2(CCN(Cc3ccncc3)CC2)CC1	/	/	.	.	/	/
COc1ccccc1NC(=O)Cn1nc(C(F)(F)F)c2c1CCCC2	.	.	.	.[10 µM]	.	.
O=C(CCN1C(=O)COc2ccccc21)NCCCN1CCN(c2ccccc2F)CC1	.	.	.	.	.	3.16µM
COc1ccc(/C=N/NC(=S)Nc2ccccc2[N+](=O)[O-])cc1O	/	.	.	.[10 µM]	-117	.
O=C(NNC(=S)NC1CCCCC1)c1sc2ccccc2c1Cl	/	.	.	.[10 µM]	.	.
CC(C)c1ccc(S(=O)(=O)c2cc3cc(Br)ccc3oc2=O)cc1	.	.	14.1µM	.[10 µM]	.	.
CCOC(=O)Cc1nnc(NC(=O)CSc2nnc3c4ccccc4n(C(C)C)c3n2)s1	?	.	?	.[10 µM]	.	.
C[C@@]1(C(NC(=O)Cc2ccc(C(F)(F)F)cc2)c2ccc(-c3ccccc3)cc2)C[C@H]1C1CCCCC1 (stereo partly drawn)	/	/	.	.	/	/
Cc1cc(NS(=O)(=O)c2ccc(NC(=O)CCCC(=O)O)cc2)nc(C)n1	?	.	.	.	-88	.
Cc1ccc(NC(=O)Cn2nc(C(F)(F)F)c3c2CCCC3)cc1	.	/	/	/	/	/
CC(=O)Nc1ccc(NC(=S)NC(=O)/C=C/c2ccc(Cl)cc2)cc1	/	.	.	.	/	.
Cc1cc(NC(=O)Cn2nc(C)c([N+](=O)[O-])c2C)no1	/	.	.	.	/	.
SMILES	IMPase inh	NPSR antag	IMPase Li inh	HTT cytoprotect	PNC inhibitor	HttQ103 aggreg
CCOC(=O)c1c(C)oc2ccc(OCC(N)=O)cc12	.	.	.	.[10 µM]	?	.
Cc1ccccc1C(=O)NC(=S)NCC1CCCO1 (stereo not drawn)	.	.	.	.	-105.5	.
Oc1ccc(Cl)cc1N=Cc1sc2ccccc2c1Cl	/	.	.	2.2µM	/	?
CCn1cc(/C=N\NC(=O)C2(C)CC2(Cl)Cl)c(C)n1 (stereo not drawn)	/	.	.	/	.	.
Fc1ccccc1Nc1nc2c(s1)CCc1ccccc1-2	/	.	.	/	.	.
COc1cc(NS(=O)(=O)c2ccc(OC)c(C)c2C)c(OC)cc1Cl	.	20µM	.	.	-108	.
C/C(=N\NC(=O)c1ccc(Br)cc1)C1C(=O)c2ccccc2C1=O	.	.	.	.	.	?
O=C(Nc1ccc(OCC(=O)N2CCOCC2)cc1)Nc1cccc(Cl)c1	/	.	.	.[10 µM]	/	.[9.22 µM]
CO/N=C/c1ccc(N2CCN(C(=O)c3ccc(Cl)cc3Cl)CC2)c([N+](=O)[O-])c1	.	.	.	.	.	18µM
Cc1sc2nc3n(c(=O)c2c1C)NC(=O)CC3	.	.	.	.[10 µM]	-100	.
N#Cc1nc(-c2ccc(OCc3ccccc3)cc2)oc1NCc1cccnc1	.	.	.	.[0.074 µM]	?	12.6µM
O=C(Nc1nc(-c2ccccn2)cs1)c1ccc(Cl)s1	.	.	.	.[10 µM]	?	0.89µM
Cc1ccc(SCC(=O)NCC2CCCO2)cc1 (stereo not drawn)	/	.	.	.[10 µM]	/	.[9.22 µM]
CC(C)COC(=O)NCCOC(=O)Nc1cccc(Cl)c1	.	.	.	.[10 µM]	?	10µM
COCC(=O)Nc1ccc(N(C)C)cc1	.	.	.	.	-80.9	.
CCCCC[C@H](O)/C=C/[C@@H]1[C@@H](C/C=C\CCCC(=O)O)[C@@H](O)C[C@@H]1O	/	/	.	.	/	/
O=c1cc(CNc2cc(Cl)ccc2Cl)nc2sccn12	/	.	.	.[10 µM]	-113	.
CC1CCCN(Cc2c(O)ccc3c(=O)c(-c4ccccc4Cl)c(C(F)(F)F)oc23)C1 (stereo not drawn)	.	/	/	/	/	/
CCOC(=O)C1CCN(Cc2ccc(N(C)C)cc2)CC1	.	.	.	.[10 µM]	.	.
O=C(NCc1n[nH]c(=S)n1-c1ccccc1)c1cccs1	/	.	.	.	/	.
Cc1ccc(NC(=O)c2ccc3c(c2)C(=O)N(CC2CCCO2)C3=O)cc1C (stereo not drawn)	/	.	.	.[10 µM]	/	.[9.22 µM]
CN(C)S(=O)(=O)c1cccc(NC(=O)COC(=O)CNC(=O)c2cccc([N+](=O)[O-])c2)c1	/	.	/	.[10 µM]	/	.[9.22 µM]
COc1ccccc1-n1c(=O)oc2ccc(Cl)cc2c1=O	?	.	.	.[0.074 µM]	?	7.1µM
CCOc1nc(Nc2ccc(OC)c(Cl)c2)nc(N2CCN(c3ccc(OC)cc3)CC2)n1	.	.	.	.	.	.
COc1ccc(NC(=O)N2CC[C@@]3(CCCN(C(=O)c4cc(C(F)(F)F)cc(C(F)(F)F)c4)C3)C2)cc1	/	/	.	.	/	/
c1cc2c(cc1C1CCCCC1)c1c3n2CCN[C@H]3CCC1	.	/	.	.	/	/
CCOC(=O)/C(=N/Nc1ccccc1)Sc1nnc(CCc2ccccc2)n1-c1ccccc1	/	.	.	?	-134	.
CCC(=O)Nc1cc2nn(-c3ccc(OC)cc3)nc2cc1C	.	.	11µM	.[10 µM]	?	.
N=C(N)SCc1ccc(Cl)cc1Cl (tested in a mixture with another compound)	/	/	.	.[10 µM]	/	/

Bioassay records: PubChem, National Center for Advancing Translational Sciences (NCATS)
